Screening results (PubChem BioAssay)
The list is not random: actives were taken first. Their share in the collection is about 2.9%.
S1P4 antag: antagonists of human S1P4 receptor; S1P4-expressing cells, antagonist mode, reporter read-out; inhibition, % at 4.98 µM; 220,000 compounds, 0.26% hits; in the data active = inhibition above about 29%;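 note: 0% = wells stimulated with agonist and 100% = vehicle wells without agonist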
S1P3 antag: S1P3 (human) receptor antagonism; CHO S1P3 NFAT-BLA reporter, FRET fluorescence, antagonist mode; inhibition, % at 4.98 µM; 170,000 compounds, 0.27% hits; AID 485;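 active = inhibition above the plate cutoff, the mean inhibition of test wells on that plate plus 3 SD, cut at about 28% in these data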;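 note: cells challenged with S1P at its EC80 of 0.8 µM; blue over green emission ratio from cleaved BLA substrate after 4 h stimulation; 0% = S1P-stimulated wells and 100% = unstimulated DMSO-only wells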
Target sequence (Q99500 whole entry, looked up): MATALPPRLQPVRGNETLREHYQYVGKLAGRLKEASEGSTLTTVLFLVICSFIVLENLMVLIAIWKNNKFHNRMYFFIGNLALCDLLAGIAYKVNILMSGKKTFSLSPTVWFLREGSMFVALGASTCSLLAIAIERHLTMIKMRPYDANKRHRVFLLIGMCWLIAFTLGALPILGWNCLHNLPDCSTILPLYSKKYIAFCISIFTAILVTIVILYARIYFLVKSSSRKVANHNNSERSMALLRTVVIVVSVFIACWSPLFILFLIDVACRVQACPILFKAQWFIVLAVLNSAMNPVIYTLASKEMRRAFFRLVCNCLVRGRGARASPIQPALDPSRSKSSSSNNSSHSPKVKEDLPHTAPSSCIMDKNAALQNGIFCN
HSF1 activator: increases HSF-1 driven luciferase reporter signal; NIH3T3-HGL HSF-1 luciferase reporter, MG132, 8 h; 100% = twice DMSO control signal; activation, % at 9 µM; 300,000 compounds, 1.7% hits;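 active = mean replicate activation of at least 50% with a set share of replicates each reaching 50%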;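 note: 0% = median of the neutral control wells and 100% = twice that signal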
HSF1 inhib: HSF1 inhibition; 300,000 compounds, 0.77% hits; activity change, negative = inhibition, % at 7.5 µM (by protocol); AID 2098; NIH3T3-HGL HSE-luciferase, MG132-induced, luminescence 8 h; hits give low values;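 active = more than half of replicate wells show activity change below -50%, luminescence cut by over half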;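 note: luciferase reports HSF-1 transcriptional activity via heat shock element; 0% = median of DMSO wells and -100% = zero luminescence signal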
S1P4 agonist: human S1P4 receptor agonism; O95977; S1P4-expressing cell line, agonist reporter assay; activation, % at 4.98 µM; 220,000 compounds, 0.35% hits; in the data active = activation above about 11%;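 note: 0% = DMSO vehicle and 100% = reference agonist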
Hsp70 act: switches on Hsp70 transcription; 200,000 compounds, 0.04% hits; activation, % at 10 µM; HeLa Hsp70 promoter luciferase reporter, luminescence; scaled: vehicle 0, proteasome-inhibitor control 100%;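 active = activation above the mean across all tested compounds plus 3 SD, cutoff set per campaign, cut at about 5.5% in these data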;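 note: 100% = MG132 at 30 µM as the positive control and 0% = DMSO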
Starred values were filed as active, the others as inactive.

What do the screens show for `Cc1cc(C)c(S(=O)(=O)Nc2ccc(N(C)C)cc2)c(C)c1-n1cnnn1`?
HSF1 activator: -70; HSF1 inhib: -65*

How did S=C(N/N=C/c1ccc(Br)cc1)N1CCCCC1 do in these assays?
HSF1 activator: 55*; HSF1 inhib: 32

Results for O=C(C1COc2ccccc2O1)N1CCN(S(=O)(=O)c2ccccc2)CC1 (stereo unspecified) ?
HSF1 activator: 5; HSF1 inhib: -1

How did Cc1ccc(N(CC(=O)Nc2ccc3c(c2)OCCO3)S(=O)(=O)c2c(C)n[nH]c2C)cc1 do in these assays?
S1P4 antag: -2; S1P3 antag: 12; HSF1 activator: -5; HSF1 inhib: -2; S1P4 agonist: 0; Hsp70 act: 0

How did COc1ccc(OC)c2nc(-c3ccc4c(c3)OCO4)ccc12 do in these assays?
HSF1 activator: 54*; HSF1 inhib: 28

Results for Cc1n[nH]c(C)c1S(=O)(=O)Nc1ccc2c(c1)OCCO2 ?
S1P4 antag: 7; S1P3 antag: -20; HSF1 activator: -63; HSF1 inhib: -62*; S1P4 agonist: -2; Hsp70 act: 0

Results for Cc1ccc(OCC(=O)N(Cc2ccco2)C2CCS(=O)(=O)C2)cc1C (stereo unspecified) ?
HSF1 activator: -16; HSF1 inhib: -6

How did Cc1ccc(C(=O)O/N=C(\N)c2ccccn2)c(Cl)c1 do in these assays?
HSF1 activator: -87; HSF1 inhib: -84*

What do the screens show for `O=C(NC1CCCC1)C1CCN(c2nccs2)CC1`?
S1P4 antag: -4; HSF1 activator: 14; HSF1 inhib: -4; S1P4 agonist: -2; Hsp70 act: 1

Results for COc1ccc(-c2cn(-c3ccccc3)nc2CO)cc1 ?
HSF1 activator: -91; HSF1 inhib: -89*

Results for O=C(O)c1ccc(CNC(=O)C2CCCN2C(=O)OCc2ccccc2)cc1 (stereo unspecified) ?
HSF1 activator: -4; HSF1 inhib: -7

What do the screens show for `CCn1cc([N+](=O)[O-])c(C(=O)Nc2nc(-c3ccc(C)c(C)c3)c(C)s2)n1`?
S1P4 antag: -34; HSF1 activator: 61*; HSF1 inhib: 39; S1P4 agonist: 1; Hsp70 act: 0

Results for COc1ccc(Cn2c(=O)sc3ccccc3c2=O)cc1 ?
S1P4 antag: 12; S1P3 antag: 4; S1P4 agonist: 0; Hsp70 act: 0

What do the screens show for `CCOc1ccc(OCCC(=O)OCC(=O)Nc2ccc(N3CCOCC3)cc2)cc1`?
HSF1 activator: -4; HSF1 inhib: -3

What do the screens show for `Cc1nonc1C1CCCN1Cc1nc(-c2ccccc2Cl)oc1C` (stereo unspecified)?
S1P4 antag: 8; S1P3 antag: -4; HSF1 activator: 9; HSF1 inhib: 2; S1P4 agonist: -1; Hsp70 act: 0

How did O=C(COC(=O)COc1cccc(Br)c1)Nc1c(Cl)cccc1Cl do in these assays?
S1P4 antag: -3; S1P3 antag: 8; HSF1 activator: 54*; HSF1 inhib: 6; S1P4 agonist: -2; Hsp70 act: 0

How did O=C(Cn1cc([N+](=O)[O-])cn1)NCC1CCCO1 (stereo unspecified) do in these assays?
S1P4 antag: -21; S1P3 antag: -12; HSF1 activator: -71; HSF1 inhib: -63*; S1P4 agonist: 1; Hsp70 act: 0

Results for O=[N+]([O-])c1cccc(-c2nc(-c3ccncc3)no2)c1 ?
S1P4 antag: -14; HSF1 activator: -37; HSF1 inhib: -22; S1P4 agonist: 0; Hsp70 act: 0

What do the screens show for `O=C(/C=C/c1ccncc1)c1cc(Cl)ccc1O`?
S1P4 antag: 4; S1P3 antag: -7; HSF1 activator: 59*; HSF1 inhib: 24; S1P4 agonist: -1

What do the screens show for `CCOC(=O)N1CCN(c2nc(-c3ccccc3)c3ccccc3n2)CC1`?
HSF1 activator: 20; HSF1 inhib: -3
